The list is not random: actives were taken first. Their share in the collection is about 2.8%.
MITF TRPM1 inh = MITF TRPM1 promoter inhibition in SK-MEL-5 cells; inhibition, % at 12.5 µM; 330,000 compounds, 0.83% hits; SK-MEL-5 TRPM1 promoter luciferase, 24 h; AID 488899;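 active = mean inhibition across replicates of 60% or more, whatever share of single replicates reaches that level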
KKLEB cytotox = counter-screen for CF NF-kB inhibitors: cytotoxicity; KKLEB CF airway cells viability, ATPlite luminescence, overnight; hits give low values; cells stimulated with P. aeruginosa culture filtrate; 360,000 compounds, 0.36% hits; activity change (cytotoxicity), % at 5 µM;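 active = corrected activity change at or below -50% at 5 µM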
Shn3 3UTR inh = Schnurri-3 reporter inhibition in Clone20 osteoblasts. inhibition, % at 12.5 µM. Clone20 osteoblast Shn3 3'UTR firefly luciferase, 24 h. 360,000 compounds, 0.52% hits. AID 588674;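 active = mean inhibition of at least 75% with every replicate also reaching 75%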;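 note: 0% = median of neutral control wells and 100% = pilot-screen positive control compound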
HIF-2a inh = inhibitors of HIF-2a; 360,000 compounds, 0.72% hits; 786-0 RCC cells HIF-2a reporter, luciferase luminescence, overnight; inhibition, % at 18.8 µM;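 active = inhibition of the luminescence signal of 40% or more relative to plate controls, in a single-dose primary screen at 18.75 µM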
Peg3 prom inh-1 = Peg3 promoter activity inhibition; HeLa PEG-Prom luciferase reporter, luminescence, overnight; 360,000 compounds, 1.7% hits; AID 588405; inhibition, % at 20 µM;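 active = inhibition of at least 50% at 20 µM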
CF NFkB inh = blocks PAF-induced NF-kB reporter in cystic fibrosis cells | 360,000 compounds, 0.86% hits | KKLEB NF-kB-GFP reporter, GFP fluorescence overnight | AID 588850 | inhibition, % at 5 µM;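 active = at least 50% inhibition at 5 µM, scaled per plate between neutral and stimulator controls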;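 note: PAF is a Pseudomonas aeruginosa culture filtrate used as stimulus; plate controls were PAF-stimulated DMSO wells for no effect and unstimulated DMSO wells for full effect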
Peg3 prom inh-2 = Peg3 promoter inhibition confirmation. shares compounds with Peg3 prom inh-1. HeLa PEG-Prom luciferase reporter, luminescence, overnight. inhibition, % at 20 µM. 1,300 compounds, 84% hits. AID 602417;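 active = at 20 µM dose, 40% or more inhibition averaged across four replicates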
CF NFkB inh conf = CF NF-kB inhibition confirmation, single concentration; shares compounds with CF NFkB inh; KKLEB CF airway cells, PAF-induced NF-kB-GFP fluorescence, overnight; inhibition, % at 5 µM; 1,300 compounds, 64% hits; in the data active = inhibition above about 40%;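 note: stimulus PAF is a Pseudomonas aeruginosa filtrate and not platelet activating factor; plate controls were DMSO wells with stimulus for no effect and unstimulated DMSO wells for full effect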
Mdm2-MdmX confirm = confirmation of inhibitors of human Mdm2/MdmX interaction, set 2; shares compounds with HIF-2a inh; SaOS-2 split-luciferase Mdm2/MdmX complementation, luminescence; inhibition, % at 8 µM; 740 compounds, 99% hits; AID 504601;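 active = mean inhibition of the luminescence signal across two replicates at or above 26 percent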
Target sequence (O15151 whole entry, looked up): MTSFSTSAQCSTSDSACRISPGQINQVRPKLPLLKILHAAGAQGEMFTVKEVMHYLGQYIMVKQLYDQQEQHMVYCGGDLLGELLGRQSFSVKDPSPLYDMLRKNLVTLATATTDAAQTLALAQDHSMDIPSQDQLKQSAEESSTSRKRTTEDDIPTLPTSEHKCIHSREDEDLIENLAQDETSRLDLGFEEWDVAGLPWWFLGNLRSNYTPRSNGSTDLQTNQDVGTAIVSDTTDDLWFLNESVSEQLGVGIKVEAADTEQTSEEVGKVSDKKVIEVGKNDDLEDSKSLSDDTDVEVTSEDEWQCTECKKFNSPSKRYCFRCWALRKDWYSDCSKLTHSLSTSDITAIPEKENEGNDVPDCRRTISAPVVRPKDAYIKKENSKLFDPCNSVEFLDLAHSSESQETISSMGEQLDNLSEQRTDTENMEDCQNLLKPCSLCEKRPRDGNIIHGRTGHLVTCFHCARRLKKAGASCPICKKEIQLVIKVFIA
Target sequence (Q00987 whole entry, looked up): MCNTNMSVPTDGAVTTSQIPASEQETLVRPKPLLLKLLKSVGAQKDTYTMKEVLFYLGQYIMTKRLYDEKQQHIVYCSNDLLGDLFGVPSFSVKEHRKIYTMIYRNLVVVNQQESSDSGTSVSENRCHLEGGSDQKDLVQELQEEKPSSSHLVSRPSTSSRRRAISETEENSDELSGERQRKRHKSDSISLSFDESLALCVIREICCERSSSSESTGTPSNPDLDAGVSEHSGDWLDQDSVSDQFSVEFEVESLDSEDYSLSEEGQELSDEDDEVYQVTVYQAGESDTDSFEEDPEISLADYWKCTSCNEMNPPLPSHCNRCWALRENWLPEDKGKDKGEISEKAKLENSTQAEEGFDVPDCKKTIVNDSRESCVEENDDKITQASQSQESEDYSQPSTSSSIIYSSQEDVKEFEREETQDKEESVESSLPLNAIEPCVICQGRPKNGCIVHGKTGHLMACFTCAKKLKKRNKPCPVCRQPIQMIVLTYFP
HIF-2a inh conf = confirmation of HIF-2a inhibitors | 786-0 RCC cells, HIF-2a luciferase reporter luminescence, overnight | 1,800 compounds, 56% hits | shares compounds with HIF-2a inh | inhibition, % at 18.8 µM;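 active = mean inhibition across four replicates of at least 40 percent at the single tested concentration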
HIF-1a counter = counter-screen for HIF-2a inhibitors: HIF-1a inhibition in MiaPaCa-2 cells; shares compounds with HIF-2a inh; MiaPaCa-2 HIF-1a luciferase reporter, desferoxamine, overnight; inhibition, % at 18.8 µM; 1,800 compounds, 72% hits;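 active = mean inhibition of the reporter signal across four replicates at the single tested dose of 50% or more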
The depositor's hits bear a star; · = not tested or not shown.

SMILES	MITF TRPM1 inh	KKLEB cytotox	Shn3 3UTR inh	HIF-2a inh	Peg3 prom inh-1	CF NFkB inh	Peg3 prom inh-2	HIF-2a inh conf	HIF-1a counter	others
CS(=O)(=O)c1ccc(-c2cn3cc(C(=O)O)ccc3n2)cc1	39	-7	8	48*	65*	-13	44*	46*	-20
COC(=O)Cc1[nH]n(-c2nc3ccccc3s2)c(=O)c1C(C)=Nc1ccc(Cl)cc1	80*	-15	-21	85*	94*	11	94*	93*	102*
CC(C)(C)C(=O)Nc1ccc(NC(=O)c2ccco2)nc1	92*	-31	90*	90*	108*	-3	92*	96*	96*	Mdm2-MdmX confirm=98*
C=CCn1c(SCC(=O)c2[nH]c(C)c(C(=O)OCC)c2C)nc2scc(-c3ccccc3)c2c1=O	38	-9	43	13	-3	16	·	·	·
O=S(=O)(Nc1cccc2cccnc12)c1ccccc1	90*	-4	79	58*	103*	78*	99*	62*	-90	CF NFkB inh conf=109*;Mdm2-MdmX confirm=102*
Cc1ccccc1CCN(C(=O)c1csnn1)C(C(=O)NC1CCCC1)c1ccncc1 (stereo not drawn)	8	1	-1	-9	3	-20	·	·	·
Cc1ccc([N+](=O)[O-])cc1NC(=O)c1ccc2c(c1)OCO2	2	5	-17	-37	-2	5	·	·	·
Cc1ccc(S(=O)(=O)n2nc(-c3ccco3)nc2N)cc1	-9	26	-2	8	0	-11	·	·	·
CN1C(=O)[C@@](O)(c2cn(C)c3ccccc23)c2cc(Br)ccc21	·	·	·	9	·	·	·	·	·
COc1ccc(Cl)cc1C(=O)Nc1cccnc1Cl	-20	15	-14	-122	-110	-34	·	·	·
COc1cc(/C=C2\SC(=Nc3ccccc3)N(CCc3c[nH]c4ccccc34)C2=O)ccc1OC(C)C(=O)O (stereo not drawn)	6	-17	-24	1	3	-36	·	·	·
CN(Cc1cn(C)nc1-c1ccccc1F)CC1CCCCO1 (stereo not drawn)	-5	-4	6	1	3	13	·	·	·
Cc1cc(/C=C2\SC(N)=NC2=O)c(C)n1-c1ccc(F)cc1	-35	-10	-57	-166	-123	12	·	·	·
NS(=O)(=O)c1ccc(S(=O)(=O)N2CCCC(c3ccccc3)C2)cc1 (stereo not drawn)	·	1	15	20	18	-10	·	·	·
CN(C)CCCN(C(=O)c1ccc(S(=O)(=O)N2CCc3ccccc3C2)cc1)c1nc2ccc(F)cc2s1	73*	-38	-3	73*	104*	-20	92*	15	103*
Cc1ccc2cc3c(N)[nH]nc3nc2c1	15	1	-18	-32	-36	-1	·	·	·
C[C@H](CO)N1C[C@H](C)[C@@H](CN(C)C(=O)c2ccc3ccn(C)c3c2)OCc2cn(nn2)CCCC1=O	·	3	-5	4	5	-1	·	·	·
Cc1cccc(C(=O)O/N=C(\N)c2ccccn2)c1	35	-20	46	32	56*	-16	40*	·	·
C(=NNc1ccc2ccccc2n1)c1ccccn1	·	-52*	92*	69*	76*	13	78*	81*	-12
NC(=S)c1cc2ccc(O)cc2oc1=O	4	-2	17	12	11	-24	·	·	·
CC(C)(C)c1ccc(C(=O)NCCOc2ccccc2)cc1	9	-1	23	6	-35	7	·	·	·
FC(F)Sc1ccc(NC(=S)NC(c2ccccc2)c2ccccc2)cc1	32	-45	57	-11	53*	51*	95*	·	·	CF NFkB inh conf=57*
CCOC(=O)c1c(C)oc2c(F)c(F)c(F)c(F)c2c1=O	100*	-10	-16	64*	105*	37	99*	66*	100*
O=[N+]([O-])c1nn(-c2ccc3c(c2)OCCO3)n(O)c1=Nc1ccc(Cl)cc1	64*	17	47	61*	72*	-8	74*	77*	100*
Cc1nn(-c2cccc(C(F)(F)F)c2)c(Cl)c1/C=N/Nc1cccc(C(=O)O)c1	13	7	-16	-63	-250	1	·	·	·
SMILES	MITF TRPM1 inh	KKLEB cytotox	Shn3 3UTR inh	HIF-2a inh	Peg3 prom inh-1	CF NFkB inh	Peg3 prom inh-2	HIF-2a inh conf	HIF-1a counter	others
CCc1cc(C(=O)OC)c(NC(=O)CSc2nccn2C)s1	5	2	-3	8	10	-36	·	·	·
COc1ccccc1C(c1nnnn1Cc1ccccc1)N1CCN(C2CCCC2)CC1 (stereo not drawn)	-2	-9	9	8	0	17	·	·	·
CCCN1C=CC(=C2C(=O)c3ccccc3C2=O)C=C1	105*	-61*	77	90*	105*	-4	94*	·	·	Mdm2-MdmX confirm=99*
CCOC(=O)CNC(=O)C(CC(N)=O)NC(=O)OC(C)(C)C (stereo not drawn)	·	8	·	6	14	-18	·	·	·
O=[N+]([O-])c1ccc(-c2ccc(/C=N/Nc3nc(NCc4ccccc4)nc(N4CCOCC4)n3)o2)cc1	77*	-90*	-2	59*	99*	51*	80*	16	41	Mdm2-MdmX confirm=102*
C=CCC[C@@H](Cc1ccc(F)cc1)C(=O)OC[C@@H](Cc1c[nH]c2ccccc12)NC(=O)[C@@H](CC=C)CC(=O)NCCO	7	-2	36	-13	19	8	·	·	·
Cc1oc(=O)c(NC(=O)c2ccccc2)cc1C(N)=O	6	-3	-5	4	2	5	·	·	·
NC(=O)c1nsc(C(=O)N(c2ccccc2F)C(C(=O)NCc2ccc(F)cc2)c2ccc(O)cc2)c1N (stereo not drawn)	6	-34	33	19	58*	94*	60*	·	·	CF NFkB inh conf=108*
CCCCN(CC)C(=O)CSc1nc2n[nH]c(C)c2c(=N)n1-c1cccc(C)c1	1	-4	14	43*	53*	-6	43*	10	61*
O=C(c1cc2ccccc2[nH]1)N(Cc1cccnc1)CC1CCCN(C2CCCCC2)C1 (stereo not drawn)	15	10	-9	-94	-36	-36	·	·	·
COc1ccc2cc3c(N)nn(C(=O)Cc4ccc(Cl)cc4)c3nc2c1	0	-6	12	8	15	22	·	·	·
CC(C)c1ccc(/C=N/Nc2ccc(C(=O)O)cc2)cc1	69*	1	28	81*	85*	15	67*	79*	40
